# Records with an inconclusive call do not appear. Where a call stands in place of a potency, no number is given. Activity calls are given as the source filed them. Calls follow the shape of the dose curve; as a rule, active = well fitted cell-killing curve with a large enough effect; inconclusive = small, poorly fitted or top-dose-only effect; inactive = no such curve, though single readings can be large or run the other way.
# Test: qHTS of pediatric cancer cell lines to identify multiple opportunities for drug repurposing: Primary screen for MG 63 (6-TG R) cells (AID 1347105); also: nearly all actives have a fitted effect of over 50% in size
# Details: MG 63 (6-TG R) viability, CellTiter-Glo, 48 h; series mostly up to 46 µM
# Outline: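 ATP-based luminescence (CellTiter-Glo) quantifies viability after a 48-hour exposure. Compounds are dosed across 8 or 11 final concentrations; DMSO and 2.3 µM bortezomib serve as controls.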
# Potency is read from the fitted curve at half-maximal effect.
row,SMILES,Potency
1,CN(C)CCN(Cc1ccc(Cl)cc1)c1ccccn1,inactive
2,NC(N)=Nc1nc(CSCCC(N)=NS(N)(=O)=O)cs1,inactive
3,CNC(=O)c1ccc2c(C(=Nc3cccc(CN(C)C)c3)c3ccccc3)c(O)[nH]c2c1,inactive
4,CCNC(=O)Nc1ccc(Oc2ncnc(N)c2C=NOC)cc1Cl,inactive
5,O=C(O)Cc1cccc(OCCCN(Cc2cccc(C(F)(F)F)c2Cl)CC(c2ccccc2)c2ccccc2)c1,23.5 µM (active)
6,CN1CC(=O)NC1=NC(=O)Nc1cccc(Cl)c1,inactive
7,O=c1[nH]c(=O)n([C@H]2C[C@@H](O)[C@@H](CO)O2)cc1I,inactive
8,N#CC(=C1Nc2ccccc2S1)c1ccnc(OCc2ccc(CN3CCOCC3)cc2)n1,3.72 µM (active)
9,CNC1CCC(N(Cc2cccc(-c3ccncc3)c2)C(=O)c2sc3ccccc3c2Cl)CC1 (centres undefined),29.6 µM (active)
10,N#CC(c1ccc(Cl)cc1)c1c(Cl)cc(-n2ncc(=O)[nH]c2=O)cc1Cl (centres undefined),14.8 µM (active)
11,CN1CCC(COc2cnc(-c3cccc(Cn4nc(-c5cccc(C#N)c5)ccc4=O)c3)nc2)CC1,0.743 µM (active)
12,Cc1cc(-c2ncc(CC(=O)Nc3ccc(-c4cnccn4)cn3)cc2C)ccn1,inactive
13,CCCCC(C)(C)[C@H](O)C=C[C@H]1[C@H](O)CC(=O)[C@H]1CC=CCCCC(=O)O,inactive
14,CC[C@@H]([C@H](C)O)n1ncn(-c2ccc(N3CCN(c4ccc(OCC5CO[C@@](Cn6cncn6)(c6ccc(F)cc6F)C5)cc4)CC3)cc2)c1=O (some centres undefined),inactive

# From PubChem BioAssay (NCATS)
